Here are results for seven compounds from PubChem BioAssay (NCI).

This is part of a sample that, as a whole, favours compounds with a hit. Of some 83,000 tested, about 20% had one in any assay.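 Treatment: one concentration, 48 hours, 96-well format. Scoring: percent growth, with anything below 10 considered active.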 Values without a mark were called inactive. Calls of active or inactive are those of the source.

Common to all, as to experiment: NCI-60 one-dose screen, 48 h (100 = growth as untreated, 0 = no growth, -100 = all killed)
For one test, the system named is DU-145 prostate. The following applies: 10 µM unless noted.
For another test, the system named is K-562 leukemia. The note with it: 10 µM unless noted.
A further test has as its system MALME-3M melanoma. The note with it: 10 µM unless noted.
Another test deals with MDA-MB-231 breast. The note with it: 10 µM unless noted.
Another test deals with RXF 393 renal. The following applies: 10 µM unless noted.
The subject of another test is SF-268 CNS. The note with it: 10 µM unless noted.
Another test relates to SF-295 CNS. The following applies: 10 µM unless noted.
The subject of another test is SF-539 CNS. The following applies: 10 µM unless noted.
The test system of the next test is UACC-257 melanoma. The following applies: 10 µM unless noted.
In the next test the test system is M14 melanoma. The following applies: 10 µM unless noted.
The subject of a further test is HCT-15 colon. The following applies: 10 µM unless noted.
Another test relates to HT29 colon. The note with it: 10 µM unless noted.
The next test concerns SNB-75 CNS. The following applies: 10 µM unless noted.
A further test deals with SNB-19 CNS. The following applies: 10 µM unless noted.
A further test has as its system U251 CNS. The following applies: 10 µM unless noted.
In a further test the test system is PC-3 prostate. The note with it: 10 µM unless noted.
The subject of the next test is SK-MEL-5 melanoma. The following applies: 10 µM unless noted.
In the next test the test system is UACC-62 melanoma. The following applies: 10 µM unless noted.
Another test has as its system LOX IMVI melanoma. The note with it: 10 µM.
A further test concerns SK-MEL-28 melanoma. The following applies: 10 µM unless noted.

For the compound `Cc1ccc(NC(=O)CN2CCN(c3ncnc4c3cnn4-c3ccccc3)CC2)cc1`, the growth in the test on DU-145 prostate was 92.5%; in the test on K-562 leukemia, 59.8%; in the test on MALME-3M melanoma, 90.8%; in the test on MDA-MB-231 breast, 80.6%; with RXF 393 renal, 86.7%; with SF-268 CNS, 80.7%. Further, the growth with SF-295 CNS is 116%; with SF-539 CNS, 84.6%; in the test with UACC-257 melanoma it was 92.8%; in the test with M14 melanoma it was 100%; in the test on HCT-15 colon it was 50.3%; in the test with HT29 colon, 93.8%. Also, the growth in the test with SNB-75 CNS is 103%; in the test with SNB-19 CNS, 85.9%; in the test with U251 CNS it was 86.5%; with PC-3 prostate, 65.5%; in the test on SK-MEL-5 melanoma it was 77.6%; in the test with UACC-62 melanoma it was 69.3%. The growth with LOX IMVI melanoma is 23.3%; in the test with SK-MEL-28 melanoma it was 86.5%.

With `Cc1ccc(-c2nc(C#N)c(S(=O)(=O)N3CCN(S(=O)(=O)c4ccccc4)CC3)o2)cc1`, the growth is 28.8% in the test on DU-145 prostate; -28.1% (active) with K-562 leukemia; -77.4% (active) in the test on MALME-3M melanoma; 31.4% with MDA-MB-231 breast; -89.2% (active) in the test on RXF 393 renal; 56.5% with SF-268 CNS. Further, the growth is 149% in the test on SF-295 CNS; -43.4% (active) in the test with SF-539 CNS; 44.7% in the test with UACC-257 melanoma; -21.3% (active) in the test on M14 melanoma; -85.8% (active) in the test with HCT-15 colon; -56% (active) with HT29 colon. The growth with SNB-75 CNS is 103%; in the test on SNB-19 CNS, 74.9%; in the test with U251 CNS, 24.3%; in the test on PC-3 prostate, 52.3%; with SK-MEL-5 melanoma, 0.485% (active); in the test with UACC-62 melanoma it was 18.5%. The growth was -92.2% (active) in the test with LOX IMVI melanoma and 18.9% with SK-MEL-28 melanoma.

`Cc1ccc(C(=O)C(c2c[nH]c3ccccc23)c2c[nH]c3ccccc23)cc1`: the growth in the test with DU-145 prostate was 4.62% (active); with K-562 leukemia, 5.78% (active); in the test with MALME-3M melanoma, 72.6%; in the test with MDA-MB-231 breast it was 24.2%; with RXF 393 renal, 34%; with SF-268 CNS, 51.5%. In addition, the growth with SF-295 CNS was 81.9%; with SF-539 CNS, 70.4%; with UACC-257 melanoma, 76.6%; with M14 melanoma, 33.9%; in the test on HCT-15 colon it was -15.3% (active); with HT29 colon it was -26.1% (active). In addition, the growth in the test with SNB-75 CNS is 70.1%; in the test with SNB-19 CNS, 87.4%; in the test on U251 CNS it was 21.6%; in the test on PC-3 prostate, 17.1%; in the test with SK-MEL-5 melanoma, 83%; in the test on UACC-62 melanoma, 51.2%. For the same compound, the growth was -78.5% (active) with LOX IMVI melanoma and 19.7% in the test with SK-MEL-28 melanoma.

For the compound `O=C(CCN1C(=O)/C(=C/c2ccc(F)cc2)SC1=S)N1CCOCC1`, the growth was 35.8% in the test on DU-145 prostate; 43% in the test on K-562 leukemia; 46.1% in the test on MALME-3M melanoma; 60.9% with MDA-MB-231 breast; 47.7% with RXF 393 renal; 86.7% in the test with SF-268 CNS. In addition, the growth in the test on SF-295 CNS is 104%; with SF-539 CNS, 68.6%; in the test with UACC-257 melanoma, 52%; in the test with M14 melanoma, 57.1%; with HCT-15 colon it was 55.3%; in the test with HT29 colon, 78.7%. In addition, the growth in the test with SNB-75 CNS was 98.3%; in the test on SNB-19 CNS it was 87.6%; with U251 CNS, 89.1%; in the test on PC-3 prostate it was 106%; in the test with SK-MEL-5 melanoma it was 83.2%; with UACC-62 melanoma, 47.6%. For the same compound, the figures for the growth with LOX IMVI melanoma and in the test with SK-MEL-28 melanoma were 40.2% and 72.9%, respectively.

In the case of `Cc1occc1C(=O)NN1C(=O)/C(=C/C=C/c2ccc([N+](=O)[O-])o2)SC1=S`, the growth was -57.7% (active) in the test on DU-145 prostate; 11.2% in the test with K-562 leukemia; -78.6% (active) with MALME-3M melanoma; -89% (active) in the test on MDA-MB-231 breast; -88.1% (active) with RXF 393 renal; -64.3% (active) in the test on SF-268 CNS. For the same compound, the growth in the test on SF-295 CNS is 47%; in the test on SF-539 CNS, -99.4% (active); in the test with UACC-257 melanoma, -44.5% (active); in the test with M14 melanoma it was -65.1% (active); in the test on HCT-15 colon it was -75.5% (active); with HT29 colon, -57.2% (active). In addition, the growth in the test on SNB-75 CNS was -13.4% (active); with SNB-19 CNS, 12.6%; in the test with U251 CNS, -92.7% (active); in the test with PC-3 prostate, 0.198% (active); with SK-MEL-5 melanoma it was -96.7% (active); in the test with UACC-62 melanoma, -91.9% (active). The growth in the test on LOX IMVI melanoma is -95.9% (active); with SK-MEL-28 melanoma it was -73.2% (active).

Consider `COc1cc2oc(-c3cccc(NC(=O)[C@H](CC(N)=O)NC(=O)OC(C)(C)C)c3)cc(=O)c2c(OC)c1OC`, for which the growth in the test on DU-145 prostate was 97.1%; with K-562 leukemia, 77.1%; in the test on MALME-3M melanoma, 107%; in the test on MDA-MB-231 breast, 97.7%; in the test with RXF 393 renal it was 69.4%; in the test on SF-268 CNS, 90.2%. Moreover, the growth in the test on SF-295 CNS is 103%; in the test with SF-539 CNS it was 78%; in the test with UACC-257 melanoma, 112%; in the test on M14 melanoma, 115%; in the test with HCT-15 colon, 99.8%; with HT29 colon, 97.8%. Moreover, the growth in the test on SNB-75 CNS was 95.9%; with SNB-19 CNS, 96%; in the test on U251 CNS it was 90.1%; in the test with PC-3 prostate, 75.8%; in the test with SK-MEL-5 melanoma, 87.6%; in the test with UACC-62 melanoma, 82%. Further, the growth was 81.5% in the test with LOX IMVI melanoma and 94% with SK-MEL-28 melanoma.

With `COc1cc2oc(-c3cccc(C(=O)Nc4ccc(Cl)cc4)c3)cc(=O)c2c(OCC(=O)N[C@@H](Cc2ccccc2)C(=O)O)c1OC`, the growth in the test on DU-145 prostate was 111%; in the test with K-562 leukemia, 96.5%; with MALME-3M melanoma, 107%; in the test on MDA-MB-231 breast, 96.1%; in the test with RXF 393 renal, 111%; in the test on SF-268 CNS, 110%. Besides, the growth with SF-295 CNS is 111%; in the test on SF-539 CNS, 99.3%; with UACC-257 melanoma, 104%; in the test on M14 melanoma, 109%; in the test with HCT-15 colon, 112%; in the test on HT29 colon it was 112%. Further, the growth with SNB-75 CNS was 112%; in the test on SNB-19 CNS, 98.2%; in the test on U251 CNS, 109%; in the test with PC-3 prostate it was 97.5%; in the test on SK-MEL-5 melanoma, 96.1%; with UACC-62 melanoma, 97.8%. Further, the growth in the test with LOX IMVI melanoma is 83.4%; in the test with SK-MEL-28 melanoma, 95.5%.
